In PubChem BioAssay AID1159580 (chemical genetic matrix, 2015):
Several values for one entry are separate records, joined by “and”; a condition that tells them apart may be missing. Identical values can stand only once. Hit rate of the full screen: of about 5,500 compounds, about 2,000 (36%) were called active. Roughly 18% stayed inconclusive and do not appear here. Cut-off read from the data, not from the text of the source: active = normalized growth mostly below about 0.91 (no sharp cut-off); inconclusive = no clear call, values can overlap the other calls; inactive = mostly above about 0.92. Some of the results follow.

Experiment: chemical genetic growth profiling, strain panel (AID 1159580);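 note: tested at 20 µM; growth read once vehicle control cultures reached saturation at 30 °C; 1 = growth at the plate median or of vehicle wells; lower values mean less growth of the strain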
Conditions: S. cerevisiae deletion strains, growth OD

Measured: normalized growth

O=C1c2ccccc2C(=O)C1c1ccccc1
inactive: locus YAL013W, strain DEP1, active compounds read low 0.975 | locus YAL021C, strain ccr4, active compounds read low 1.01 | locus YAL026C, strain drs2, active compounds read low 1 | locus YAL030W, strain snc1, active compounds read low 1 | locus YBL061C, strain skt5, active compounds read low 0.998 | locus YBR009C, strain hhf1, active compounds read low 1.01 | locus YBR021W, strain FUR4, active compounds read low 1 | locus YBR023C, strain chs3, active compounds read low 1 | locus YBR171W, strain sec66, active compounds read low 0.957 | locus YBR229C, strain ROT2, active compounds read low 1 and 0.94 | locus YBR231C, strain swc5, active compounds read low 1.01 | locus YBR279W, strain paf1, active compounds read low 0.993 | locus YCL011C, strain gbp2, active compounds read low 1 | locus YCL016C, strain dcc1, active compounds read low 1.01 | locus YCL029C, strain bik1, active compounds read low 1.01 | locus YCL061C, strain MRC1, active compounds read low 1 and 0.995 | locus YCL069W, strain vba3, active compounds read low 0.995 | locus YCR088W, strain abp1, active compounds read low 0.988 | locus YDL005C, strain med2, active compounds read low 1 | locus YDL035C, strain GPR1, active compounds read low 1.01 | locus YDL040C, strain nat1, active compounds read low 1 | locus YDL074C, strain BRE1, active compounds read low 1 | locus YDL101C, strain DUN1, active compounds read low 1.01 and 0.909 | locus YDL134C, strain PPH21, active compounds read low 1.01 | locus YDL185W, strain tfp1, active compounds read low 0.991 | locus YDL192W, strain arf1, active compounds read low 1.01 | locus YDR001C, strain nth1, active compounds read low 0.981 | locus YDR069C, strain doa4, active compounds read low 0.996 | locus YDR101C, strain arx1, active compounds read low 1 | locus YDR137W, strain rgp1, active compounds read low 0.995 | locus YDR150W, strain NUM1, active compounds read low 0.998 and 1.01 | locus YDR159W, strain sac3, active compounds read low 1.01 | locus YDR162C, strain NBP2, active compounds read low 0.995 | locus YDR195W, strain ref2 0.997 | locus YDR297W, strain sur2, active compounds read low 0.993 | locus YDR318W, strain mcm21, active compounds read low 1.01 | locus YDR334W, strain swr1, active compounds read low 0.996 | locus YDR335W, strain msn5, active compounds read low 0.995 | locus YDR388W, active compounds read low 1.02 | locus YDR392W, strain spt3, active compounds read low 0.918 | locus YDR502C, strain sam2, active compounds read low 1 | locus YEL003W, strain gim4, active compounds read low 0.991 | locus YEL037C, strain rad23, active compounds read low 0.992 | locus YEL061C, strain CIN8 (second series), active compounds read low 0.986 | locus YEL061C, strain CIN8, active compounds read low 0.998 and 0.977 | locus YER015W, strain faa2, active compounds read low 1.01 | locus YER016W, strain bim1, active compounds read low 1 | locus YER110C, active compounds read low 1.01 | locus YER111C, strain swi4, active compounds read low 0.999 | locus YER155C, strain BEM2 (second series), active compounds read low 1 | locus YER155C, strain BEM2, active compounds read low 0.989 | locus YER167W, strain BCK2, active compounds read low 0.997 | locus YFR010W, strain ubp6, active compounds read low 1 | locus YGL078C, strain dbp3, active compounds read low 0.99 | locus YGL086W, strain mad1, active compounds read low 0.997 | locus YGL167C, strain pmr1, active compounds read low 1 | locus YGL173C, strain kem1, active compounds read low 1.02 | locus YGL227W, strain vid30, active compounds read low 0.978 | locus YGL240W, strain doc1, active compounds read low 1.01 | locus YGL248W, strain PDE1, active compounds read low 1 | locus YGL253W, strain hxk2, active compounds read low 0.998 | locus YGR078C, strain PAC10, active compounds read low 0.942 | locus YGR135W, strain pre9, active compounds read low 1.01 | locus YGR229C, strain SMI1, active compounds read low 1.01 and 1.05 | locus YGR252W, strain gcn5, active compounds read low 0.998 | locus YHR013C, strain ard1, active compounds read low 0.974 | locus YHR027C, strain rpn1, active compounds read low 0.997 | locus YHR030C, strain SLT2, active compounds read low 1 and 0.957 and 0.982 | locus YHR079C, strain IRE1 (second series), active compounds read low 1.01 | locus YHR079C, strain IRE1, active compounds read low 0.95 | locus YHR087W, strain rtc3, active compounds read low 0.923 | locus YHR094C, strain hxt1, active compounds read low 1.01 | locus YHR129C, strain ARP1, active compounds read low 0.992 | locus YHR142W, strain chs7, active compounds read low 1 | locus YHR200W, strain rpn10, active compounds read low 1.01 | locus YIL066C, strain RNR3, active compounds read low 1.01 | locus YIL073C, strain SPO22, active compounds read low 1.03 | locus YIL125W, strain kgd1, active compounds read low 0.989 | locus YIR030C, strain dcg1, active compounds read low 1 | locus YJL092W, strain hpr5, active compounds read low 0.983 | locus YJL095W, strain BCK1 (second series), active compounds read low 1 | locus YJL095W, strain BCK1, active compounds read low 0.984 and 0.97 | locus YJL115W, strain asf1, active compounds read low 0.99 | locus YJL129C, strain trk1, active compounds read low 0.978 | locus YJL134W, strain LCB3, active compounds read low 0.993 | locus YJL154C, strain vps35, active compounds read low 0.991 | locus YJL164C, strain tpk1, active compounds read low 1 | locus YJL166W, strain qcr8, active compounds read low 1.01 | locus YJL168C, strain set2, active compounds read low 1.01 | locus YJL187C, strain SWE1 (second series), active compounds read low 1 | locus YJL187C, strain SWE1, active compounds read low 1 | locus YJR043C, strain POL32, active compounds read low 1.01 and 0.982 | locus YJR066W, strain TOR1, active compounds read low 0.92 | locus YJR075W, strain HOC1, active compounds read low 1.01 and 0.971 | locus YKL009W, strain mrt4, active compounds read low 0.974 | locus YKL068W, active compounds read low 0.989
